From PubChem BioAssay
HEK293 viab = reduces viability of HEK-293 SNCA reporter cells; HEK-293-SNCA-luc viability, GF-AFC fluorescence, 24 h; Potency, µM (series often up to 57.1 µM), without a hit: top-dose activity change, negative = cytotoxicity, most hits filed as cytotoxic; 150,000 tested, 0.12% active; AID 1671193;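 also: potency is read from the fitted curve at half-maximal effect; 0% = DMSO-treated cells and -100% = medium-only wells without cells; nearly all actives have a fitted effect of over 30% in size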
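Cytotoxicity counterscreen: after 24 h compound treatment of genome-edited SNCA-luciferase HEK-293 cells, live-cell protease substrate GF-AFC read by fluorescence after 30 min; activity scaled between DMSO (0%) and medium-only (-100%), curves Hill-fitted.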
KDM5B inh = inhibitors of human KDM5B histone demethylase. Q9UGL1. KDM5B demethylase, FDH-coupled NADH fluorescence (FDH is formaldehyde dehydrogenase). Potency, µM (series often up to 57.7 µM), usual class: inhibitors. 220,000 tested, 2.6% active; also: potency is read from the fitted curve at half-maximal effect; 0% is about no effect; nearly all actives have a fitted effect of over 70% in size
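Compound dilutions met 200 nM (final) KDM5BΔAP for 10 min at room temperature before substrate addition. The substrate mix held 12.5 µM H3K4me3 with cofactors 25 µM α-ketoglutarate and 50 µM Fe²⁺. NADH signal gain over 30 min defined activity.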
IP6K1 inh = IP6K1 kinase inhibition; AID 1645851; activity change, % (series mostly up to about 58 µM); 140,000 tested, 0.81% active; IP6K1 kinase, ADP-Glo luminescence, 2 h; hits give low values; in the data active = activity change below about -25%; also: % is scaled to controls: 0 for no effect and ±100 for the full control effect
Target sequence (Q92551 whole entry, looked up): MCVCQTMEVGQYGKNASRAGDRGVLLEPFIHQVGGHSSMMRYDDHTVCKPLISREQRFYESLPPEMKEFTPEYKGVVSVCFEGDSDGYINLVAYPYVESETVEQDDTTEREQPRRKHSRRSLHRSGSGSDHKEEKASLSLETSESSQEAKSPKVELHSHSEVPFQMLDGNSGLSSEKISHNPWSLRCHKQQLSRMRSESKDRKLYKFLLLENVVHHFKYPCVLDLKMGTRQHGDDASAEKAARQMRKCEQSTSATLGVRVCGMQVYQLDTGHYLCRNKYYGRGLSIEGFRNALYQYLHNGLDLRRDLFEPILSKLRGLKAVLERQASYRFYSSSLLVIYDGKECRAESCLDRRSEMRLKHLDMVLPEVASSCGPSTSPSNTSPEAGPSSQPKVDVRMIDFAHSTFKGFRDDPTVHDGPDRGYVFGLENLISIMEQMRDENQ
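ADP-Glo luminescence measures ADP made by human IP6K1 during a 2 h RT reaction with ATP/IP6 (mix at 1.3 mM/130 uM); top library doses 57.5 and 19.1 uM final.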
SNCA expr inhib = reduces expression of the alpha-synuclein gene. HEK-293 SNCA-luciferase knock-in, luminescence, 24 h. Potency, µM (highest dose often 57.2 µM), inactives show at the top dose activity change, negative = inhibition, actives largely listed as inhibitors. 140,000 tested, 0.17% active. AID 1671194;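 also: potency is read from the fitted curve at half-maximal effect; plate controls were DMSO cells for no effect and cell-free wells for full effect; nearly all actives have a fitted effect of over 45% in size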
An asterisk follows results filed as active; [ ] = remark or other dose. Only some compounds are listed: those with a hit (about 2.9% of all), similar ones and a draw of the others. Unless noted, calls follow the shape of the dose curve; as a rule, active = well fitted curve in the direction sought with a large enough effect; inconclusive = small, poorly fitted or top-dose-only effect, or another doubt; inactive = no such curve, though single readings can be large; an effect the other way counts as inactive or inconclusive.

`C=CCNC(=O)c1cccc2c(C)nnn12` gave HEK293 viab 2%[87.6 µM], KDM5B inh 32µM*, IP6K1 inh 7 and SNCA expr inhib 125%[87.6 µM].
Screening COc1ccc2c(c1)CCN=C2C[C@H]1CN(C(=O)C(=O)O)CC[C@H]1CC(=O)O returned HEK293 viab 1%[87.6 µM], KDM5B inh 28µM*, IP6K1 inh -7 and SNCA expr inhib -11%[87.6 µM].
Screening Cc1cc(-c2cc3c(cn2)N(C)CCN(C)C3)ccn1 returned HEK293 viab -13%[87.6 µM], KDM5B inh 32µM*, IP6K1 inh -16 and SNCA expr inhib 24%[87.6 µM].
For CN(C)C(=O)c1cc(-c2ccccc2F)cc2c1OCCN2Cc1cccnc1 the results were HEK293 viab -13%[87.6 µM], KDM5B inh inactive, IP6K1 inh -18 and SNCA expr inhib inconclusive.
For O=C(NCc1nnc2c(-c3nc(C4CC4)no3)cccn12)c1ccc(F)c(Cl)c1 the results were HEK293 viab 5%, KDM5B inh 28µM*, IP6K1 inh 20 and SNCA expr inhib -24%.
Screening Cc1cccc(CC(=O)N2CCc3c(nc4cc[nH]n4c3=O)C2)c1 returned HEK293 viab 5%, KDM5B inh 32µM*, IP6K1 inh 10 and SNCA expr inhib -10%.
Screening CN(C)C[C@@H]1CN(c2ncccn2)C[C@H]1NC(=O)c1ccncn1 returned HEK293 viab 8%, KDM5B inh 32µM*, IP6K1 inh 5 and SNCA expr inhib -11%.
Screening CCNc1cc(N2CCC(CCC(=O)NCc3ccc(OC)cc3)CC2)ncn1 returned HEK293 viab 1%, KDM5B inh inactive, IP6K1 inh 24 and SNCA expr inhib inconclusive.
Cc1cc2occ(CN(C)CCN(C)Cc3cn(-c4cccc(C(F)(F)F)c4)c4ccccc34)c(=O)c2cc1C was read as HEK293 viab inconclusive and IP6K1 inh -3.
For O=[S+]1([O-])NC2(CCN(CC3CC3)CC2)COc2ccccc21 the results were HEK293 viab 6%, KDM5B inh inconclusive, IP6K1 inh 15 and SNCA expr inhib -24%.
For CC(CO)Nc1ncnc2c1CN(C1CCCNC1)C(=O)CN2C (centres undefined) the results were HEK293 viab 1%, KDM5B inh inconclusive, IP6K1 inh -5 and SNCA expr inhib 6%.
CCN(Cc1nccn1C)C(=O)c1cc(-c2cnc(N)nc2)nc2c(C)cccc12 was read as HEK293 viab 4%, KDM5B inh 28µM*, IP6K1 inh 8 and SNCA expr inhib 3%.
`CCn1c(CO)nnc1C1CC(NC(=O)c2cnc3sccn3c2=O)C1` (centres undefined) gave HEK293 viab -1%, KDM5B inh 28µM*, IP6K1 inh 0 and SNCA expr inhib 1%.
`O=C(CC1CCCC1)N1CCC(Nc2cccnc2)C1` (centres undefined) gave HEK293 viab -4%, KDM5B inh inconclusive, IP6K1 inh 8 and SNCA expr inhib -3%.
O=C(Nc1ccc(Cl)nc1)c1cnn2ncccc12 was read as HEK293 viab 8%[87.6 µM], KDM5B inh 40µM*, IP6K1 inh 12 and SNCA expr inhib 35%[87.6 µM].
`C=CCNC(=O)NC(=O)CN(CCOC)CC(=O)Nc1cccc(C)c1C` gave KDM5B inh inactive.
`O=C(c1ccc(Cl)cc1)N1CCOc2ccccc21` gave KDM5B inh inactive.
Screening CCCNc1cc(N2CCC(CCC(=O)O)CC2)ncn1 returned HEK293 viab 2%, KDM5B inh inactive, IP6K1 inh 2 and SNCA expr inhib 1.1µM*.
For COCCn1ccc2c(C3=CCOCC3)nc(-c3cccc4[nH]ncc34)cc21 the results were HEK293 viab -12%[87.6 µM], KDM5B inh 28µM*, IP6K1 inh -7 and SNCA expr inhib 2%[87.6 µM].
COc1ccc(CNC(=O)CSc2nc3ccccc3nc2Cc2ccccc2OC)cc1 was read as HEK293 viab 21%, KDM5B inh inactive, IP6K1 inh -11 and SNCA expr inhib inconclusive.
`Cc1ccc(CN2CC3ON=C(C(=O)O)C3C2)cc1` (centres undefined) gave HEK293 viab 5%[87.6 µM], KDM5B inh inconclusive, IP6K1 inh 4 and SNCA expr inhib inconclusive.
O=C(O)CN1C(=O)[C@@H]2C[C@@H](CN2C(=O)c2ccccc2)Oc2ccccc21 was read as HEK293 viab 6%[87.6 µM], KDM5B inh inactive, IP6K1 inh 2 and SNCA expr inhib -3%[87.6 µM].
Screening Cc1cnc2c(C(=O)NCc3cccnc3Oc3ccccc3)cnn2c1 returned HEK293 viab -10%, KDM5B inh inconclusive, IP6K1 inh 4 and SNCA expr inhib 125%.
For CCCOc1ccc(CN(C(=O)c2nc(SC(C)C)ncc2Cl)C2CCS(=O)(=O)C2)cc1 (centres undefined) the results were HEK293 viab -2%, KDM5B inh inactive, IP6K1 inh -6 and SNCA expr inhib -30%.
`COc1nc2nc(CC3CC3)n(C)c2cc1-c1ccncc1` gave HEK293 viab -1%[87.6 µM], KDM5B inh inconclusive, IP6K1 inh 2 and SNCA expr inhib 68%[87.6 µM].
`COCc1noc([C@@H]2CC(F)(F)CN2C(=O)c2ccc(C#N)cc2)n1` gave HEK293 viab 9%, KDM5B inh inactive, IP6K1 inh 27 and SNCA expr inhib -26%.
For Cc1cc(C)cc(NC(=O)CN(C)S(=O)(=O)c2ccc3[nH]c4c(c3c2)CCCC4)c1 the results were HEK293 viab -17%, KDM5B inh inconclusive, IP6K1 inh 16 and SNCA expr inhib inconclusive.
`N#C/C(=C\c1c(OCc2ccccc2)ccc2ccccc12)c1nc2ccccc2[nH]1` gave KDM5B inh inactive.
For COC[C@@H]1CN(c2ncccn2)C[C@H]1C(=O)N(C)Cc1cn(C)nc1C the results were HEK293 viab -3%, KDM5B inh 14µM*, IP6K1 inh 7 and SNCA expr inhib -4%.
Screening CCOC(=O)CCCOc1cccn2c(=O)c(-c3cc(C)n(-c4ccccc4C)n3)c(C)nc12 returned HEK293 viab 4%, KDM5B inh 32µM*, IP6K1 inh 20 and SNCA expr inhib 6%.
`O=C(NCCCn1cccn1)c1cccnc1N1CC2CC(C1)[C@H]1CCCC(=O)N1C2` (some centres undefined) gave HEK293 viab -6%, KDM5B inh 28µM*, IP6K1 inh -2 and SNCA expr inhib -29%.
For CN1CC(=O)N(C2CCCNCC2)Cc2c1ncnc2N1CCCCCC1 (centres undefined) the results were HEK293 viab 1%, KDM5B inh inactive, IP6K1 inh 1 and SNCA expr inhib -11%.
Screening COCCNc1ncccc1-c1noc([C@@H]2CCCN2C2CCOCC2)n1 returned HEK293 viab -12%[87.6 µM], KDM5B inh 40µM*, IP6K1 inh 14 and SNCA expr inhib 0%[87.6 µM].
`CN(C)CCNC(=O)c1cc2cc(Cl)ccc2[nH]1` gave KDM5B inh inactive.
